In PubChem BioAssay AID1025 (Sanford-Burnham Center for Chemical Genomics, 2008):
Fewer than 10 of roughly 96,000 compounds were called active.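 How the source made its calls: active means activation factor of at least 2 at 5 µM in the primary screen; inactive means the rest.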 A selection follows.

biological target: Cytochrome P450 2C19 (Homo sapiens) (UniProt P33261); assay: human CYP2C19 activators, primary screen, biochemical, luminescence (AID 1025); details: recombinant CYP2C19, luciferin-H EGE luminescence; at 5 µM; stronger effect = higher value; 0 = fully inhibited enzyme, 1 = untreated enzyme;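 further: 0 = wells with 2.5 mM tranylcypromine and 1 = vehicle-only wells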
Sequence (P33261 whole entry, looked up): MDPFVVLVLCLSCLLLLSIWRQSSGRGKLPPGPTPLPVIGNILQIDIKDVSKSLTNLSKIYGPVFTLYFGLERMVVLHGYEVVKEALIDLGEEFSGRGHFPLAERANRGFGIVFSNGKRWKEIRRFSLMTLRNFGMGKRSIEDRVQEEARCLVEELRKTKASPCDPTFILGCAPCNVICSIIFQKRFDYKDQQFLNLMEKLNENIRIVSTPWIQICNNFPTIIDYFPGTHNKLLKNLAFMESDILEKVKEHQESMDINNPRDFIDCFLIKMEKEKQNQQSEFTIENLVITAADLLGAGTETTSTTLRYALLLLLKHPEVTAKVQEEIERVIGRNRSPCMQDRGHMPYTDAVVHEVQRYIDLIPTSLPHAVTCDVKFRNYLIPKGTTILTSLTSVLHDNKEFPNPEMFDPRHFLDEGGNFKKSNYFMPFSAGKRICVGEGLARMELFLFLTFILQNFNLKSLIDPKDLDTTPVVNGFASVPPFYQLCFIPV

Activation factor, inactive:
ONC(=Nc1ccccc1)c1ccccc1Cl 0.7
Oc1ccccc1CNc1ncc(Br)cc1Br 0.6
Cc1nc(SCC(=O)N2CC(=O)Nc3ccccc32)c2c(C)c(C)sc2n1 0.5
COc1ccc(C(=S)Nc2ccccc2)cc1 0.3
N#Cc1ccc(-c2ccc(F)cc2)nc1Sc1ccccc1 1
OCCNc1nc2ccccc2n1-c1ncnc2sc3c(c12)CCC3 1.1
O=C(Nc1ccc(Br)cc1)c1cccc(NC(=O)C2C3CC4OC(=O)C2C4C3)c1 (stereo unspecified) 0.8
Cc1ccc(NC(=O)N2CCC(c3nc4c(nnn4Cc4c(F)cccc4Cl)c(=O)[nH]3)CC2)cc1 0
O=C(NC1CCc2ccccc21)C12CN(Cc3ccccc3)CC1C(c1cccc([N+](=O)[O-])c1)=NO2 (stereo unspecified) 0.9
S=C1NC(c2ccccc2)=NCN1c1ccc(Br)cc1 0.5
COC(=O)c1ccc(CSc2nc3cc(Cl)ccc3o2)cc1 1.1
O=C(NCCc1ccccc1)c1ccc(NC2=NC3CS(=O)(=O)CC3S2)cc1 (stereo unspecified) 0.9
Cn1nc(-c2ccccc2)c(CSc2cccc(Cl)c2)c1Cl 0.5
CC1(C)COC(c2cccn2Cc2ccccc2Cl)=N1 1
S=c1[nH]nc(-c2ccc(Cl)cc2)n1CC1CCCO1 (stereo unspecified) 0.6
Cc1ccc(C2CC2C(=O)NN)cc1 (stereo unspecified) 0.5
N=c1c2c(-c3ccccc3)c(-c3ccccc3)oc2ncn1Cc1ccco1 0.8
O=c1[nH]c(CCl)nc2cc(-c3ccc(Cl)cc3)sc12 0.7
CCCSC(=S)NC1CCS(=O)(=O)C1 (stereo unspecified) 0.9
CC(Sc1nnc(Cc2ccc([N+](=O)[O-])cc2)o1)C(N)=O (stereo unspecified) 0.8
Cc1ccc(NC(=S)NCCN2CCOCC2)cc1 0.8
Cc1cnc(NC(=O)CSc2nnc(C)s2)s1 0.8
Cc1ccc(N2C(=O)C(Cc3ccccc3)NC2=S)cc1 (stereo unspecified) 0.6
CC1=C(C)CC(C(=O)NNC(=O)c2ccccc2O)C(C(=O)O)C1 (stereo unspecified) 1.1
CCN(CC(=O)Nc1ccccc1OC)C(=O)Cn1cnc2ccccc2c1=O 1
O=c1[nH][nH]c(C(F)(F)F)c1C=NCc1ccccc1Cl 0.1
COC(=O)c1sc2ncccc2c1OCc1ccc(Cl)cc1Cl 1
CCOC(=O)C1Sc2[nH]c(=O)sc2C(c2ccc(Cl)cc2)C1C(=O)OCC (stereo unspecified) 0.8
C=CCN(N=Nc1cccc([N+](=O)[O-])c1)c1cccc([N+](=O)[O-])c1 0.8
CC(CC(=O)Nc1cc(C(F)(F)F)ccc1Cl)c1ccccc1 (stereo unspecified) 0.4
C(=N/N1CCN(c2ccccc2)CC1)/c1cccs1 0.5
CC1(C)CC(=O)C(C=NCCN2CCN(C(=S)Nc3cccc(Cl)c3)CC2)=C(O)C1 0.4
O=C(C1=C(O)C(=O)N(Cc2ccccc2)C1c1ccco1)c1ccco1 (stereo unspecified) 1.2
Nc1nc(C23CC4CC(CC(C4)C2)C3)cs1 0.6
CC(C)N(c1ccccc1)c1ncnc(NCCC(=O)O)c1[N+](=O)[O-] 0.4
CC1=C(C(N)=O)C(c2sccc2C)n2nnnc2N1 (stereo unspecified) 0.9
